Source: PubChem BioAssay (several laboratories)
PAX8 reporter = lowers PAX8-driven luciferase in RMG-I cells; RMG-I TPO-luciferase reporter, SteadyGlo, 24 h; inhibition, % at 12.6 µM; actives 1.2% (n = 360,000);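 active = mean replicate inhibition at least 60% with every replicate also reaching 60%; inconclusive = only one of the two criteria is met; inactive = mean below 60% and not all replicates reaching 60%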;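 note: luciferase light reporting Pax8 driven TPO promoter activity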
GAA850 FXN act = frataxin GAA850 promoter activation; HEK293 lucGAA850 FXN promoter luciferase reporter, 24 h; percent of 10 µM SAHA response; activation, % at 6 µM; actives 0.56% (n = 360,000);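 active = activation above the average of all compounds screened plus 3 SD, cutoff fixed separately per campaign, cut at about 7.5% in these data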
HIV Env fusion = HIV envelope-mediated fusion inhibition | HeLa-JRFL Env/CEM21 cell fusion, luciferase | inhibition, % at 12.3 µM | actives 1.1% (n = 360,000);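 active = mean replicate inhibition score of at least 50 and every replicate individually at or above 50; inconclusive = only one of the two criteria met; inactive = mean below 50 and not all replicates reaching 50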
EWS-Fli inh = EWS/Fli transcriptional activity inhibition; actives 0.67% (n = 350,000); A673 NR0B1-luciferase reporter, viability-normalised; AID 651661; inhibition, % at 12.6 µM;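 active = mean inhibition of at least 50% after viability correction, with every replicate also passing that limit; inconclusive = mean reaches 50% but only one of two replicates passes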;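 note: firefly luciferase signal divided by Alamar Blue viability fluorescence both relative to DMSO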
CFTR F508del cor = correctors of CFTR F508del function in bronchial epithelial cells. CFBE cells, YFP halide quenching; stimulated with forskolin plus potentiator P3; % fluorescence drop versus neutral controls. activity (quench increase), % at 7.58 µM. actives 0.36% (n = 350,000);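 active = mean added fluorescence quench of at least 8% versus neutral control, with both replicates also reaching 8%; inconclusive = only one of the mean or replicate conditions met; inactive = mean below 8% and not both replicates reaching 8%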;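 note: cells transiently co-express mutant CFTR-F508del with the halide-sensitive YFP; corrector assay measuring rescue of mutant channel to the surface after 24 h compound exposure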
Of the large screens only hits and unclear results are named; the others gave an inactive call; [ ] = another dose, or the depositor's remark. Rows were chosen to be rich in hits. Some 2.5% of all compounds tested hit in one or more screens of this group.

O=C(O)C[C@@H]1C=C[C@@H](NC(=O)Nc2ccccc2)[C@H](CO)O1	HIV Env fusion 58[16.7 µM] (no result: GAA850 FXN act)
C=CC[C@@H](CC(=O)N(CCO)Cc1ccccc1)C(=O)N[C@@H](COC(=O)[C@@H](CC=C)CC(=O)OC(C)(C)C)Cc1c[nH]c2ccccc12	PAX8 reporter 63.2
COc1ccc(C(=O)c2ccc(OC)cc2OC)cc1	CFTR F508del cor inconclusive
CCOC(=O)c1ccoc1CSCC(=O)N1CCN(S(=O)(=O)c2ccc(C)cc2)CC1	HIV Env fusion 56.0 (no result: PAX8 reporter, EWS-Fli inh, CFTR F508del cor)
COc1ccc(NC(=O)Nc2ccc3c(c2)[C@@H]2C[C@H](CC(=O)NCc4ccc5c(c4)OCO5)O[C@@H](CO)[C@@H]2O3)cc1	none (no result: GAA850 FXN act)
Cc1ccc(-c2cc3c(nn2)-c2ccccc2C3=O)cc1	PAX8 reporter 79, HIV Env fusion inconclusive, EWS-Fli inh 84
COCCN(Cc1cc2cc(C)ccc2n2nnnc12)C(=S)Nc1ccc(C)cc1	none
COCCNC(=O)[C@@]1(C)C=C[C@@H](Cc2ccccc2)N1C(=O)c1ccccc1	none
CN1[C@@H]2Cn3c(ccc(-c4ccncc4)c3=O)[C@H]1[C@@H](C(=O)Nc1nccs1)[C@@H]2CO	none (no result: GAA850 FXN act, HIV Env fusion)
COc1cccc(S(=O)(=O)Nc2ccc3c(c2)[C@@H]2C[C@@H](CC(=O)NCc4cccc(F)c4)O[C@H](CO)[C@@H]2O3)c1	none (no result: GAA850 FXN act)
COC(=O)C1=C(C)NC2=C(C(=O)CCC2)C1c1cn(Cc2ccc(Cl)cc2Cl)nc1-c1ccccc1 (stereo not drawn)	HIV Env fusion 110 (no result: PAX8 reporter, EWS-Fli inh, CFTR F508del cor)
CC=Cc1ccc2n(c1=O)C[C@H]1[C@H](CO)[C@@H](C(=O)Nc3ccccc3)N(CC3CCCC3)[C@@H]21 (mixture of isomers)	none (no result: GAA850 FXN act, CFTR F508del cor)
C[C@H](CO)N1C[C@H](C)[C@@H](CN(C)C)Oc2ccc(NS(C)(=O)=O)cc2C1=O	none (no result: GAA850 FXN act, HIV Env fusion)
COc1ccc(NC2=C(c3ccc(OC)cc3)C(=O)c3ccccc32)cc1	none (no result: CFTR F508del cor)
O=S(=O)(c1ccccc1)[C@@]1(c2ccccc2)C[C@@H]2ON=C(c3cccc(Br)c3)[C@@H]2C1	HIV Env fusion 79.1
O=C(Sc1cccc2cccnc12)c1ccc(F)cc1	PAX8 reporter 106.2 (no result: GAA850 FXN act, CFTR F508del cor)
O=c1cc(-c2ccc(O)c(O)c2)oc2ccc3ccccc3c12	EWS-Fli inh 61.8
C[C@H]1CCCCO[C@@H](CN(C)C(=O)c2ccncc2)[C@@H](C)CN([C@@H](C)CO)C(=O)c2cc(NS(=O)(=O)c3cn(C)cn3)ccc2O1	none (no result: GAA850 FXN act)
O=C(COC(=O)/C=C/c1ccccc1Cl)NC(=O)NCc1ccccc1	CFTR F508del cor 8.9 (no result: HIV Env fusion)
C[C@@H]1CN([C@@H](C)CO)C(=O)Cc2cc(NC(=O)NC3CCCCC3)ccc2O[C@H]1CN(C)Cc1ccc(-c2ccccc2)cc1	PAX8 reporter 79.5 (no result: GAA850 FXN act)
O=C(/C=C/c1ccccc1)NC(NC(=S)Nc1cccc(Cl)c1)C(Cl)(Cl)Cl (stereo not drawn)	HIV Env fusion 63 (no result: PAX8 reporter, EWS-Fli inh, CFTR F508del cor)
O=[N+]([O-])c1ccc(O)c(C(C#Cc2ccccc2)N2CCOCC2)c1 (stereo not drawn)	HIV Env fusion 89
N#C[C@H]1[C@H](c2ccc(C#Cc3ccc(F)cc3)cc2)[C@H](CO)N1C(=O)Nc1ccc(F)cc1	none (no result: GAA850 FXN act)
Cc1nn(CCO)c2nc(-c3cccs3)cc(C(F)(F)F)c12	PAX8 reporter 160.7 (no result: HIV Env fusion)
O=C(O)[C@@H]1[C@@H](CO)[C@@H]2Cn3c(ccc(/C=C/c4ccccc4)c3=O)[C@@H]2N1C(=O)C1CCCC1	none (no result: GAA850 FXN act)
OC[C@@H]1CN(Cc2ccc(-c3ccccc3)cc2)C[C@H](n2cnc3c(NCc4ccc(F)cc4)ncnc32)O1	PAX8 reporter 84
C[C@H]1CN([C@@H](C)CO)C(=O)c2cc(NC(=O)C3CC3)ccc2O[C@@H]1CN(C)S(=O)(=O)c1ccc(F)cc1	none (no result: GAA850 FXN act)
C[C@@H]1CN([C@@H](C)CO)C(=O)c2cc(C#CCC3CCCC3)cnc2O[C@@H]1CN(C)C(=O)CN(C)C	none (no result: GAA850 FXN act)
COc1ccc2c3c([nH]c2c1)[C@H](CO)N(C(=O)Nc1ccc(F)cc1)CC31CN(CC2CCOCC2)C1	none (no result: PAX8 reporter, GAA850 FXN act)
COc1ccc(N=C2S/C(=C\c3ccc(Cl)c([N+](=O)[O-])c3)C(=O)N2CCN(C)C)cc1	EWS-Fli inh 64.2
CO[C@H]1CN(C)C(=O)c2ccc(NC(=O)Cc3ccccc3)cc2OC[C@H](C)N(C(=O)c2ccccc2F)C[C@H]1C	none (no result: GAA850 FXN act)
CCOc1ccc(C(=O)NCC(=O)NNC(=O)c2cc(C)oc2C)cc1OCC	CFTR F508del cor 16
CCn1c(SCC(=O)NCCc2ccccc2)nc2c([nH]c3ccccc32)c1=O	HIV Env fusion 66.8
O=C(CC1CC1)N1CC(=O)N2[C@@H](CO)[C@@H](c3ccc(-c4ccccc4)cc3)[C@@H]2C1	none (no result: GAA850 FXN act, HIV Env fusion)
CCCC(=O)Nc1ccc2c(c1)OC[C@@H](C)N(C(=O)CN1CCOCC1)C[C@@H](C)[C@H](OC)CN(C)C2=O	none (no result: GAA850 FXN act, HIV Env fusion)
C[C@H](CO)N1C[C@H](C)[C@H](CN(C)C(=O)c2ccncc2)OCc2cn(nn2)CCCC1=O	none (no result: GAA850 FXN act, HIV Env fusion)
O=C(/C=C/c1cccc(C(F)(F)F)c1)Nc1cccc(C(F)(F)F)c1	none (no result: PAX8 reporter, HIV Env fusion, EWS-Fli inh, CFTR F508del cor)
CCN(CC)C1Oc2cc3c(cc2C(c2cc(OC)c(O)c(OC)c2)C1C)OCO3 (stereo not drawn)	none
CN1C(=O)c2cc(NC(=O)c3ccc(F)c(F)c3)ccc2OC[C@H]2O[C@@H](CC(=O)N[C@@H]3CCN(Cc4ccccc4)C3)CC[C@H]21	none (no result: GAA850 FXN act, CFTR F508del cor)
C/C=C/c1cnc2c(c1)C(=O)N([C@H](C)CO)C[C@@H](C)[C@@H](CN(C)C(=O)Nc1ccccc1F)O2	none (no result: GAA850 FXN act, HIV Env fusion)
COc1ccc(/C=C2\COc3ccccc3C2=O)cc1OC	none (no result: EWS-Fli inh, CFTR F508del cor)
O=C(NCc1ccc(F)cc1)[C@@H]1[C@@H](CO)[C@@H]2Cn3c(cccc3=O)[C@H]1N2Cc1cccnc1	none (no result: PAX8 reporter, GAA850 FXN act, HIV Env fusion)
C=CCN([C@H](C(=O)OC)C(C)C)S(=O)(=O)CCNCc1ccccc1	HIV Env fusion 62
CCCNC(=O)N1[C@@H]2Cn3c(ccc(-c4cccc(OC)c4)c3=O)[C@H]1[C@@H](C(=O)NCC)[C@@H]2CO	none (no result: GAA850 FXN act, HIV Env fusion)
C[C@H]1CN([C@@H](C)CO)C(=O)c2cccc(NC(=O)c3ccc(-c4nccs4)cc3)c2O[C@H]1CN(C)Cc1ccc(-c2ccccc2)cc1	PAX8 reporter 62.7 (no result: GAA850 FXN act)
Cn1c(=O)[nH]c(=O)c2c1nc(Br)n2Cc1cccc(Br)c1	PAX8 reporter 73, EWS-Fli inh 56
O=[N+]([O-])c1ccc(COc2cccc3cccnc23)cc1	none
COc1ccc([C@H]2CC(=O)C=C(c3cc(C)ccc3OC)C2)cc1	EWS-Fli inh 60
O=C(Nc1ccccc1F)N1CC(=O)N2[C@H](CO)[C@H](c3ccc(C#CC4CCCC4)cc3)[C@@H]2C1	none (no result: GAA850 FXN act, HIV Env fusion)
CN(C[C@@H](CC1CCCCC1)N(C[C@H](Cc1ccccc1)N(CCc1ccccc1)N=O)N=O)N=O	HIV Env fusion 84
OC[C@@H]1CN(Cc2ccc(-c3ccccc3)cc2)C[C@H](n2cnc3c(NC4CC4)ncnc32)O1	CFTR F508del cor 8.6
Cc1ccc(C(=O)Nc2cccc(C(F)(F)F)c2)cc1NC(=O)c1nccn1C	none
C[C@H](CO)N1C[C@H](C)[C@@H](CN(C)Cc2ccc(-c3ccccc3)cc2)Oc2c(NC(=O)Nc3cccc4ccccc34)cccc2C1=O	none (no result: PAX8 reporter, GAA850 FXN act)
Nc1nonc1C(=O)NCCNCc1c(OCc2ccccc2F)ccc2ccccc12	HIV Env fusion 103 (no result: PAX8 reporter, EWS-Fli inh, CFTR F508del cor)
CN(CC1CCCO1)S(=O)(=O)c1ccc(C(=O)Nc2ccc3c(c2)OCO3)cc1 (stereo not drawn)	none (no result: CFTR F508del cor)
Cc1ccc(S(=O)(=O)CCC(=O)Nc2nc(-c3ccccn3)cs2)cc1	PAX8 reporter 80.3
